{"source": "paper PMC11006913", "test_in_all_cases": "PBM; 200 nM protein, PBS", "settings_in_all_cases": "dsDNA, one strand shown", "key": {"[1]": {"biological_target": "HOXA4 (Homo sapiens, UniProt Q00056 201-287, W262R)", "sequence (Q00056 201-287 W262R)": "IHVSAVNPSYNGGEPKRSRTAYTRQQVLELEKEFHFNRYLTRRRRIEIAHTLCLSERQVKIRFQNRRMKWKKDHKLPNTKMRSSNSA"}, "[2]": {"biological_target": "HOXB6 (Homo sapiens, UniProt P17509 132-218, K202E)", "sequence (P17509 132-218 K202E)": "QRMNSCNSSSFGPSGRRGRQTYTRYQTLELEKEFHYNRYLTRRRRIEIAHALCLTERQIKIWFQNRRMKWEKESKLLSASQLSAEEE"}, "[3]": {"biological_target": "HOXA4 (Homo sapiens, UniProt Q00056 201-287, R217L)", "sequence (Q00056 201-287 R217L)": "as the sequence (Q00056 201-287 W262R) above, with R17L, R62W counted along it"}, "[4]": {"biological_target": "MSX2 (Homo sapiens, UniProt P35548 130-214, R199I)", "sequence (P35548 130-214 R199I)": "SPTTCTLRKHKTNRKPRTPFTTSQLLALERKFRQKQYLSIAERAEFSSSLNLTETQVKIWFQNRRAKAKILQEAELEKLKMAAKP"}, "[5]": {"biological_target": "HOXA4 (Homo sapiens, UniProt Q00056 201-287)", "sequence (Q00056 201-287)": "as the sequence (Q00056 201-287 W262R) above, with R62W counted along it"}, "[6]": {"biological_target": "MSX2 (Homo sapiens, UniProt P35548 130-214)", "sequence (P35548 130-214)": "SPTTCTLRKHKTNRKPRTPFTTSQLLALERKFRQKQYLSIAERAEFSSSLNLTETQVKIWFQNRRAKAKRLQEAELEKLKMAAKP"}, "[7]": {"biological_target": "MSX2 (Homo sapiens, UniProt P35548 130-214, F161Y)", "sequence (P35548 130-214 F161Y)": "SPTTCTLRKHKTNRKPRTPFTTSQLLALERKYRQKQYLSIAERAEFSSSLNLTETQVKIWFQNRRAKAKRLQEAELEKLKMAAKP"}, "[8]": {"biological_target": "HOXA4 (Homo sapiens, UniProt Q00056 201-287, W262F)", "sequence (Q00056 201-287 W262F)": "as the sequence (Q00056 201-287 W262R) above, with R62F counted along it"}, "[9]": {"biological_target": "HOXB6 (Homo sapiens, UniProt P17509 132-218)", "sequence (P17509 132-218)": "as the sequence (P17509 132-218 K202E) above, with E71K counted along it"}, "[10]": {"biological_target": "HOXC9 (Homo sapiens, UniProt P31274 178-260, K195R)", "sequence (P31274 178-260 K195R)": "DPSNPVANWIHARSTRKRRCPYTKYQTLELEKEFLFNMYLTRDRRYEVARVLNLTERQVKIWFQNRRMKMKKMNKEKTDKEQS"}, "[11]": {"biological_target": "HOXC9 (Homo sapiens, UniProt P31274 178-260)", "sequence (P31274 178-260)": "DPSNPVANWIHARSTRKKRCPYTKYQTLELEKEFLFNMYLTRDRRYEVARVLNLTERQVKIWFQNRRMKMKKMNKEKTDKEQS"}, "[12]": {"biological_target": "HOXD13 (Homo sapiens, UniProt P35453 263-343, T313R)", "sequence (P35453 263-343 T313R)": "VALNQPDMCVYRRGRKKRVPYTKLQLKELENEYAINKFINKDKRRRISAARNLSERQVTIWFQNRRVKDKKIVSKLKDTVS"}, "[13]": {"biological_target": "HOXC9 (Homo sapiens, UniProt P31274 178-260, R193K)", "sequence (P31274 178-260 R193K)": "as the sequence (P31274 178-260) above, with R16K counted along it"}, "[14]": {"biological_target": "HOXD13 (Homo sapiens, UniProt P35453 263-343)", "sequence (P35453 263-343)": "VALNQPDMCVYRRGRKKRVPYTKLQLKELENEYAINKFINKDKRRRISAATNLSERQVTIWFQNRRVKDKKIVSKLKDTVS"}, "[15]": {"biological_target": "HOXD13 (Homo sapiens, UniProt P35453 263-343, T313A)", "sequence (P35453 263-343 T313A)": "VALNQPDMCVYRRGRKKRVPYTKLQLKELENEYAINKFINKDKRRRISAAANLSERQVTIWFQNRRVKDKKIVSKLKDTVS"}, "[16]": {"biological_target": "HOXC9 (Homo sapiens, UniProt P31274 178-260, R222W)", "sequence (P31274 178-260 R222W)": "as the sequence (P31274 178-260) above, with R45W counted along it"}, "[17]": {"biological_target": "PRRX1 (Homo sapiens, UniProt P54821 80-166, F113S)", "sequence (P54821 80-166 F113S)": "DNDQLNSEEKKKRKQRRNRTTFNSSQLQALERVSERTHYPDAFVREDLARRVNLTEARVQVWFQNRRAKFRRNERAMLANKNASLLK"}, "[18]": {"biological_target": "HOXA2 (Homo sapiens, UniProt O43364 129-215, R185T)", "sequence (O43364 129-215 R185T)": "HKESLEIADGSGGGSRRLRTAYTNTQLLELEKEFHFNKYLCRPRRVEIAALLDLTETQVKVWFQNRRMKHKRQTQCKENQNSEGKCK"}, "[19]": {"biological_target": "HOXA2 (Homo sapiens, UniProt O43364 129-215, R185K)", "sequence (O43364 129-215 R185K)": "as the sequence (O43364 129-215 R185T) above, with T57K counted along it"}, "[20]": {"biological_target": "HOXA2 (Homo sapiens, UniProt O43364 129-215, Y150S)", "sequence (O43364 129-215 Y150S)": "as the sequence (O43364 129-215 R185T) above, with Y22S, T57R counted along it"}, "[21]": {"biological_target": "PRRX1 (Homo sapiens, UniProt P54821 80-166)", "sequence (P54821 80-166)": "as the sequence (P54821 80-166 F113S) above, with S34F counted along it"}, "[22]": {"biological_target": "HOXA2 (Homo sapiens, UniProt O43364 129-215)", "sequence (O43364 129-215)": "as the sequence (O43364 129-215 R185T) above, with T57R counted along it"}, "[23]": {"biological_target": "T1, SIX6 (Homo sapiens, UniProt O95475 114-200, L167I)", "T1 sequence": "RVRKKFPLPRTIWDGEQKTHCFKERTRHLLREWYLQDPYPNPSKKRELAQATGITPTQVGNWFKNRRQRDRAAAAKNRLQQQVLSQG"}, "[24]": {"biological_target": "T2, SIX6 (Homo sapiens, UniProt O95475 114-200, T139Q)", "T2 sequence": "T1 sequence with T26Q, I54L"}, "[25]": {"biological_target": "T3, SIX6 (Homo sapiens, UniProt O95475 114-200, L167V)", "T3 sequence": "T1 sequence with I54V"}, "[26]": {"biological_target": "T4, SIX6 (Homo sapiens, UniProt O95475 114-200, T165I)", "T4 sequence": "T1 sequence with T52I, I54L"}, "[27]": {"biological_target": "HOXC10 (Homo sapiens, UniProt Q9NYD6 254-340)", "sequence (Q9NYD6 254-340)": "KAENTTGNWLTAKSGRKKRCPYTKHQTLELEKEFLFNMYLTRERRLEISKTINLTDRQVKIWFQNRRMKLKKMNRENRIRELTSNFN"}, "[28]": {"biological_target": "HOXC10 (Homo sapiens, UniProt Q9NYD6 254-340, K271E)", "sequence (Q9NYD6 254-340 K271E)": "as the sequence (Q9NYD6 254-340) above, with K18E counted along it"}}, "note": "Where a chain is given by its changes, count along the chain named."}
{"sequence": "GCCCGGAC", "values": [{"measurement": "binding signal", "setting": "[1]", "value": "9.85 upbm affinity estimate (log intensity, higher = more binding, comparable within an allelic series)"}, {"measurement": "binding signal", "setting": "[2]", "value": "9.01 upbm affinity estimate (log intensity, higher = more binding, comparable within an allelic series)"}, {"measurement": "binding signal", "setting": "[3]", "value": "9.75 upbm affinity estimate (log intensity, higher = more binding, comparable within an allelic series)"}, {"measurement": "binding signal", "setting": "[4]", "value": "9.48 upbm affinity estimate (log intensity, higher = more binding, comparable within an allelic series)"}, {"measurement": "binding signal", "setting": "[5]", "value": "9.68 upbm affinity estimate (log intensity, higher = more binding, comparable within an allelic series)"}, {"measurement": "binding signal", "setting": "[6]", "value": "9.46 upbm affinity estimate (log intensity, higher = more binding, comparable within an allelic series)"}, {"measurement": "binding signal", "setting": "[7]", "value": "9.5 upbm affinity estimate (log intensity, higher = more binding, comparable within an allelic series)"}, {"measurement": "binding signal", "setting": "[8]", "value": "9.88 upbm affinity estimate (log intensity, higher = more binding, comparable within an allelic series)"}, {"measurement": "binding signal", "setting": "[9]", "value": "8.94 upbm affinity estimate (log intensity, higher = more binding, comparable within an allelic series)"}]}
{"sequence": "CCCGACGC", "values": [{"measurement": "binding signal", "setting": "[1]", "value": "9.83 upbm affinity estimate (log intensity, higher = more binding, comparable within an allelic series)"}, {"measurement": "binding signal", "setting": "[10]", "value": "9.46 upbm affinity estimate (log intensity, higher = more binding, comparable within an allelic series)"}, {"measurement": "binding signal", "setting": "[3]", "value": "9.86 upbm affinity estimate (log intensity, higher = more binding, comparable within an allelic series)"}, {"measurement": "binding signal", "setting": "[11]", "value": "9.54 upbm affinity estimate (log intensity, higher = more binding, comparable within an allelic series)"}, {"measurement": "binding signal", "setting": "[12]", "value": "9.45 upbm affinity estimate (log intensity, higher = more binding, comparable within an allelic series)"}, {"measurement": "binding signal", "setting": "[13]", "value": "9.42 upbm affinity estimate (log intensity, higher = more binding, comparable within an allelic series)"}, {"measurement": "binding signal", "setting": "[14]", "value": "9.26 upbm affinity estimate (log intensity, higher = more binding, comparable within an allelic series)"}, {"measurement": "binding signal", "setting": "[5]", "value": "9.73 upbm affinity estimate (log intensity, higher = more binding, comparable within an allelic series)"}, {"measurement": "binding signal", "setting": "[15]", "value": "9.49 upbm affinity estimate (log intensity, higher = more binding, comparable within an allelic series)"}, {"measurement": "binding signal", "setting": "[16]", "value": "9.75 upbm affinity estimate (log intensity, higher = more binding, comparable within an allelic series)"}, {"measurement": "binding signal", "setting": "[8]", "value": "9.96 upbm affinity estimate (log intensity, higher = more binding, comparable within an allelic series)"}]}
{"sequence": "CCCCCCAG", "values": [{"measurement": "binding signal", "setting": "[1]", "value": "9.46 upbm affinity estimate (log intensity, higher = more binding, comparable within an allelic series)"}, {"measurement": "binding signal", "setting": "[17]", "value": "9 upbm affinity estimate (log intensity, higher = more binding, comparable within an allelic series)"}, {"measurement": "binding signal", "setting": "[18]", "value": "6.72 upbm affinity estimate (log intensity, higher = more binding, comparable within an allelic series)"}, {"measurement": "binding signal", "setting": "[3]", "value": "9.39 upbm affinity estimate (log intensity, higher = more binding, comparable within an allelic series)"}, {"measurement": "binding signal", "setting": "[4]", "value": "9.41 upbm affinity estimate (log intensity, higher = more binding, comparable within an allelic series)"}, {"measurement": "binding signal", "setting": "[19]", "value": "9.81 upbm affinity estimate (log intensity, higher = more binding, comparable within an allelic series)"}, {"measurement": "binding signal", "setting": "[5]", "value": "9.42 upbm affinity estimate (log intensity, higher = more binding, comparable within an allelic series)"}, {"measurement": "binding signal", "setting": "[6]", "value": "9.49 upbm affinity estimate (log intensity, higher = more binding, comparable within an allelic series)"}, {"measurement": "binding signal", "setting": "[7]", "value": "9.5 upbm affinity estimate (log intensity, higher = more binding, comparable within an allelic series)"}, {"measurement": "binding signal", "setting": "[20]", "value": "10.1 upbm affinity estimate (log intensity, higher = more binding, comparable within an allelic series)"}, {"measurement": "binding signal", "setting": "[8]", "value": "9.4 upbm affinity estimate (log intensity, higher = more binding, comparable within an allelic series)"}, {"measurement": "binding signal", "setting": "[21]", "value": "9.37 upbm affinity estimate (log intensity, higher = more binding, comparable within an allelic series)"}, {"measurement": "binding signal", "setting": "[22]", "value": "6.91 upbm affinity estimate (log intensity, higher = more binding, comparable within an allelic series)"}]}
{"sequence": "AGGGATCA", "values": [{"measurement": "binding signal", "setting": "[23]", "value": "11.1 upbm affinity estimate (log intensity, higher = more binding, comparable within an allelic series)"}, {"measurement": "binding signal", "setting": "[24]", "value": "11.1 upbm affinity estimate (log intensity, higher = more binding, comparable within an allelic series)"}]}
{"sequence": "AGATGATA", "values": [{"measurement": "binding signal", "setting": "[23]", "value": "11.1 upbm affinity estimate (log intensity, higher = more binding, comparable within an allelic series)"}, {"measurement": "binding signal", "setting": "[25]", "value": "10.9 upbm affinity estimate (log intensity, higher = more binding, comparable within an allelic series)"}, {"measurement": "binding signal", "setting": "[26]", "value": "10.9 upbm affinity estimate (log intensity, higher = more binding, comparable within an allelic series)"}]}
{"sequence": "CAGGCTTC", "values": [{"measurement": "binding signal", "setting": "[1]", "value": "9.89 upbm affinity estimate (log intensity, higher = more binding, comparable within an allelic series)"}, {"measurement": "binding signal", "setting": "[10]", "value": "9.38 upbm affinity estimate (log intensity, higher = more binding, comparable within an allelic series)"}, {"measurement": "binding signal", "setting": "[27]", "value": "9.9 upbm affinity estimate (log intensity, higher = more binding, comparable within an allelic series)"}, {"measurement": "binding signal", "setting": "[17]", "value": "9.37 upbm affinity estimate (log intensity, higher = more binding, comparable within an allelic series)"}, {"measurement": "binding signal", "setting": "[18]", "value": "7.14 upbm affinity estimate (log intensity, higher = more binding, comparable within an allelic series)"}, {"measurement": "binding signal", "setting": "[3]", "value": "9.71 upbm affinity estimate (log intensity, higher = more binding, comparable within an allelic series)"}, {"measurement": "binding signal", "setting": "[11]", "value": "9.43 upbm affinity estimate (log intensity, higher = more binding, comparable within an allelic series)"}, {"measurement": "binding signal", "setting": "[13]", "value": "9.37 upbm affinity estimate (log intensity, higher = more binding, comparable within an allelic series)"}, {"measurement": "binding signal", "setting": "[19]", "value": "10.5 upbm affinity estimate (log intensity, higher = more binding, comparable within an allelic series)"}, {"measurement": "binding signal", "setting": "[5]", "value": "9.69 upbm affinity estimate (log intensity, higher = more binding, comparable within an allelic series)"}, {"measurement": "binding signal", "setting": "[28]", "value": "9.96 upbm affinity estimate (log intensity, higher = more binding, comparable within an allelic series)"}, {"measurement": "binding signal", "setting": "[16]", "value": "9.74 upbm affinity estimate (log intensity, higher = more binding, comparable within an allelic series)"}, {"measurement": "binding signal", "setting": "[20]", "value": "10.4 upbm affinity estimate (log intensity, higher = more binding, comparable within an allelic series)"}, {"measurement": "binding signal", "setting": "[8]", "value": "9.89 upbm affinity estimate (log intensity, higher = more binding, comparable within an allelic series)"}, {"measurement": "binding signal", "setting": "[21]", "value": "9.5 upbm affinity estimate (log intensity, higher = more binding, comparable within an allelic series)"}, {"measurement": "binding signal", "setting": "[22]", "value": "7.25 upbm affinity estimate (log intensity, higher = more binding, comparable within an allelic series)"}]}
